# Rab2A wt mod = modulators of GTP binding to Rab2A wildtype, primary screen, biochemical, dog, bead-based flow cytometry, multiplex. AID 760, 2007. 190,000 compounds, 0.19% hits. GTP binding activity, % at 10 µM. GST-Rab2 wt beads, Bodipy-GTP binding. Ras-related protein Rab-2A (Canis lupus familiaris), P61105;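 active = GTP binding activity at least 20 points away from 100%, either lowered or raised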;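 note: 0% = beads with excess unlabeled GTP and 100% = no-compound control corrected for plate trend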
# Cdc42 wt = modulators of GTP binding to wildtype Cdc42, primary screen, biochemical, multiplex bead flow cytometry, Bodipy-GTP. GST-Cdc42 beads; actives lie on both sides. 190,000 compounds, 0.2% hits. Cell division control protein 42 homolog (Homo sapiens), P60953. percent activity (GTP binding), % at 10 µM. AID 761, 2007;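 active = percent activity GTP binding at least 20 points away from the 100% baseline, either down as inhibitor or up as activator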;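 note: median bead fluorescence of bound Bodipy-FL-GTP at 100 nM; 0% = excess unlabeled GTP control and 100% = no compound control; below 100% means less GTP binding so inhibitor and above means activator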
# Target sequence (P60953 whole entry, looked up): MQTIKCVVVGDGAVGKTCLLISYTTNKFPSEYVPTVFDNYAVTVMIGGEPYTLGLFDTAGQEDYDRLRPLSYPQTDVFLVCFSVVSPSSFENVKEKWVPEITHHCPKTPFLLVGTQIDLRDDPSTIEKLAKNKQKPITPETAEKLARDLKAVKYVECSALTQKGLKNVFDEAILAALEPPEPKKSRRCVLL
# Rab7 wt GTP bind = modulators of GTP binding to Rab7, primary screen, biochemical, wildtype, multiplex bead flow cytometry. Rab7 GTPase wild type (dog), Bodipy-FL-GTP binding. GST-Rab7 beads, fluorescent GTP binding; actives lie on both sides; untreated = 100%, excess cold GTP = 0%. GTP binding activity (percent of control), % at 10 µM. 190,000 compounds, 0.055% hits. AID 758, 2007;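 active = fluorescent GTP binding to Rab7 beads changed by at least 20 points from the 100% baseline, either direction, mostly lower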;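 note: median green fluorescence of bound Bodipy-FL-GTP per Rab7 bead population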
# Rac1 mut GTP = GTP binding modulators of activated mutant Rac1, primary screen, biochemical, bead-based flow cytometry, multiplex, fluorescent GTP; AID 764, 2007; Ras-related C3 botulinum toxin substrate 1 (Homo sapiens), P63000; 190,000 compounds, 0.11% hits; percent activity (GTP binding), % at 10 µM; GST-Rac1 activated beads; actives lie on both sides; 100% means binding = to untreated wells;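 active = GTP binding at least 20 percentage points away from the 100% baseline, in either direction, so actives lie on both sides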
# Rac1 wt modul = wildtype Rac1 GTP binding modulators, primary screen, biochemical, GST-Rac1 beads, flow cytometry, multiplex | fluorescent GTP binding; actives lie on both sides; 0 = cold GTP competed, 100 = untreated | GTP binding activity (% of control), % at 10 µM | 190,000 compounds, 0.27% hits;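 active = GTP binding activity at least 20 points away from the 100% control level, either lower or higher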
# HRas wt GTP = modulators of GTP binding to HRas wildtype, primary screen, biochemical, bead-based flow cytometry, multiplex; GTPase HRas (Homo sapiens), P01112; GST-Ras wt beads, Bodipy-FL-GTP binding; actives lie on both sides; GTP binding activity, % at 10 µM; 190,000 compounds, 0.14% hits;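 active = GTP binding activity at least 20% away from the 100% baseline, either lowered as inhibitor or raised as activator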;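 note: 0% = unlabeled GTP competition control and 100% = no-compound control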
# Target sequence (P01112 whole entry, looked up): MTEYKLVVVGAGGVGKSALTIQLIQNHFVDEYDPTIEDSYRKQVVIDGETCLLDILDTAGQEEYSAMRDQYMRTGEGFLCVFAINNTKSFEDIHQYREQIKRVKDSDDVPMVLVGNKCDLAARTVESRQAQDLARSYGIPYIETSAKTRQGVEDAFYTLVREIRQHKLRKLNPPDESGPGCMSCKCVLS
# * marks the source's active call; other numbers are inactive results; [ ] = remark or other dose. The list is not random: actives were taken first. Their share in the collection is about 0.4%.
SMILES,Rab2A wt mod,Cdc42 wt,Rab7 wt GTP bind,Rac1 mut GTP,Rac1 wt modul,HRas wt GTP
COc1cc2[nH]c(=S)nc(NCc3ccccn3)c2cc1OC,82.0,83.0,95.0,88.0,76.0*,83.0
COc1ccc(CCNC(=O)CCCCCNc2nc(=S)[nH]c3ccccc23)cc1OC,92.0,97.0,101.0,95.0,94.0,94.0
Cc1ccc(S(=O)(=O)c2cc3c(=O)n4ccccc4nc3n(C)c2=N)cc1,78.0*,82.0,93.0,91.0,93.0,79.0*
Cc1ccc(C(=O)c2ccccc2C(=O)O)cc1C,124.0*[activator],135.0*[activator],119.0,132.0*[activator],150.0*[activator],123.0*[activator]
COc1ccc2cc(/C=N/NC(=O)c3ccc(CN(c4cccc(Cl)c4Cl)S(C)(=O)=O)cc3)c(Cl)nc2c1,98.0,99.0,99.0,97.0,98.0,98.0
Cc1c(NC(=O)C(C)OC(=O)c2ccc([N+](=O)[O-])s2)c(=O)n(-c2ccccc2)n1C (configuration not stated),96.0,93.0,100.0,94.0,92.0,94.0
NS(=O)(=O)c1ccc(Nc2nc(-c3ccc(O)cc3O)cs2)cc1,77.0*,77.0*,87.0,86.0,78.0*,78.0*
CCOC(=O)c1ccc(NC(=O)c2c(NC(=O)CCC(=O)O)sc3c2CCCCC3)cc1,92.0,89.0,100.0,89.0,90.0,93.0
Cc1ccc(NC(=O)C(C)NS(=O)(=O)c2ccc(F)cc2)cc1C (configuration not stated),105.0,104.0,111.0,101.0,113.0,103.0
Cc1cccc(NCC(O)Cn2cnc3c2c(=O)n(C)c(=O)n3C)c1 (configuration not stated),115.0,116.0,106.0,104.0,107.0,114.0
COC(=O)C1=C(C)NC(=O)/C1=C\c1cc(C)n(-c2c(C)cccc2C)c1C,123.0*[activator],121.0*[activator],112.0,110.0,113.0,122.0*[activator]
O=C(O)CC/C(=C\c1cccc(NC(=O)c2ccccc2Cl)c1)c1nc2ccccc2s1,92.0,87.0,98.0,88.0,93.0,92.0
COc1ccc(-c2c(C)[nH]n3c(=O)c(Cc4ccccc4)c(C)nc23)cc1,77.0*,95.0,93.0,93.0,87.0,81.0
CCN(CC)CCNC(=O)c1ccc(Sc2ccc(C)cc2)c(NC(C)=O)c1,100.0,99.0,98.0,97.0,100.0,100.0
O=C(CSc1ccc2nnc(-c3ccc(F)cc3)n2n1)N1CCCc2ccccc21,93.0,95.0,93.0,95.0,97.0,91.0
Cc1ccccc1C(=O)Nc1cccc(C(=O)N/N=C/c2cc(Cl)cc([N+](=O)[O-])c2O)c1,77.0*,76.0*,90.0,74.0*,81.0,80.0
NC(=S)N=Nc1c(O)[nH]c2ccccc12,84.0,92.0,95.0,96.0,87.0,86.0
Cc1cccn2cc(-c3ccc(Cl)cc3)nc12,93.0,91.0,93.0,93.0,93.0,91.0
Cc1cccc(-c2nnc(NC(=O)c3ccc(N4C(=O)CCC4=O)cc3)s2)c1,103.0,107.0,101.0,101.0,113.0,105.0
Cn1cc(C(=O)N2CCc3ccccc3C2)c(=O)c2cc(S(=O)(=O)N3CCCCC3)ccc21,111.0,110.0,104.0,103.0,121.0*[activator],111.0
O=C(N/N=C/c1ccc([N+](=O)[O-])o1)c1cn(-c2ccccc2)nc1-c1ccc(Cl)cc1,82.0,81.0,98.0,86.0,79.0*,81.0
CN(C)CC(C)(C)CNS(=O)(=O)c1ccc(OC(F)(F)F)cc1,99.0,94.0,101.0,95.0,96.0,97.0
Cc1cc(C)c(C#N)c(SCc2ccccc2)n1,101.0,100.0,96.0,98.0,104.0,99.0
O=C(COC(=O)C12CC3CC(CC(C3)C1)C2)Nc1nc2c(F)c(F)c(F)cc2s1,94.0,74.0*,93.0,96.0,93.0,94.0

# High-throughput results: PubChem BioAssay, NMMLSC
